# In PubChem BioAssay (NCI):
# Values joined by “and” are separate entries in the source; they are usually repeats but may differ in a detail not shown here. Equal values may be shown once. About 79,000 compounds went through this panel and 15% of them were active in at least one assay; those are over-represented in the sample as a whole. Unmarked numbers belong to inactive results. Active and inactive are the calls of the source. No stated cut-off is given here; in the data, active means growth inhibition above about 70%; inactive means the rest.
# Assay: NCI Yeast Anticancer Drug Screen. Data for the rad50 strain (AID 155);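 further: 0% = growth of vehicle-only cultures of the same strain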
# Conditions: S. cerevisiae rad50 strain growth inhibition; at 50.0 µM; stronger effect = higher value
# Procedure, shortened: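 Relative growth inhibition (compound vs vehicle) was measured in yeast with a defined repair-gene alteration.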
row,Structure (SMILES),growth inhibition
1,COC(COC(N)=O)C1=C(N2CC2)C(=O)C(C)=C(N2CC2)C1=O (configuration not stated),66.1%
2,Cc1nc(Cl)c(CBr)c(Cl)n1,67.8%
3,C[n+]1[se]nc2cc(C(=O)c3ccccc3)ccc21 (tested in a mixture with another compound),99.3% (active)
4,O=C(O)c1ccccc1.[Ag],90.8% (active) and 91.2% (active)
5,CC(=O)[O-].O=C([CH-]C(=O)c1ccccc1)c1ccccc1.O=C([CH-]C(=O)c1ccccc1)c1ccccc1.[Sm+3],90.8% (active)
6,CC(C)(Br)C(=O)C(Br)Br,86.3% (active)
7,COC1(OC)C(Cl)=C(Cl)C(Cl)=C1Cl,46.4%
8,C=C[C@H]1CN2CC[C@H]1C[C@@H]2[C@@H](O)c1ccnc2ccccc12,-1.45%
9,[C-]#[O+].[C-]#[O+].[Ir].[O-]c1ccc2ccccc2c1N=Nc1ccccc1,74.5% (active)
10,O=C(Nc1ccccc1)OC(C[N+](=O)[O-])C(Cl)(Cl)Cl (configuration not stated),99.3% (active)
11,O=c1c2ccccc2[se]n1-c1cccnc1,23.1%
12,[Pt].c1ccc(P(CCP(c2ccccc2)c2ccccc2)CCP(c2ccccc2)c2ccccc2)cc1,79% (active)
13,CC12CCC(C1)C(C)(C)C2OC(=O)c1ccccc1N (configuration not stated),-5.6%
14,CC(=O)[O][Hg][c]1cc2c(cc1O)Cc1cc([N+](=O)[O-])ccc1-2,93.5% (active)
15,OC1(c2ccccc2)CC2CCC(C1)N2CCCC(O)(c1ccccc1)c1ccccc1 (configuration not stated),33.2%
16,ClC1=C(Cl)C(Cl)(Cl)SS1,88.7% (active)
17,COC(=O)C(F)C(Br)C(=O)OC (configuration not stated),90.8% (active)
18,c1ccc2c(NCCCCCCNc3c4ccccc4nc4ccccc34)c3ccccc3nc2c1,75.4% (active)
19,c1ccc2c(NCCCCCCCCNc3c4ccccc4nc4ccccc34)c3ccccc3nc2c1,85.3% (active)
20,CN(Cc1ccccc1)CC(O)c1ccc(Cl)cc1 (configuration not stated),57.5%

row,Structure (SMILES),growth inhibition
1,Br[C](Br)(Br)[Hg][c]1ccccc1,87.3% (active)
2,Cc1cc(N=Nc2ccccc2C)ccc1N,91.4% (active) and 88.5% (active)
3,C/C(=N\N=C(/[Se])N1CC2CCC(CC2)C1)c1ccccn1,87.5% (active)
4,CCCCCCCCCC[Se]C#N,99.4% (active)
5,CNCC(O)c1ccc(O)c(O)c1.[Pt].c1ccc([PH+](c2ccccc2)c2ccccc2)cc1.c1ccc([PH+](c2ccccc2)c2ccccc2)cc1,99% (active)
6,CCN(CC)CC.CCOc1ccc(NC(=O)N=C=[N-])cc1.[CH-]1CCCCC1.[CH-]1CCCCC1.[CH-]1CCCCC1.[Cl-].[Sn+4],87.2% (active)
7,Cc1cc(N(C)C)c2ccccc2[n+]1CCCCCCCCCC[n+]1c(C)cc(N(C)C)c2ccccc21,89.1% (active)
8,CCC[CH2][Sn]1([CH2]CCC)[O]CC(CN2CCCC2)[O]1 (configuration not stated),83.8% (active)
9,N#Cc1ccc([Se]c2ccccc2)cc1,73.9% (active)
10,O=c1ssc(Cl)c1Cl,86.5% (active)
11,Nc1nc(N)c(-c2ccc(Cl)c(Cl)c2)c(CP(Cl)(Cl)(Cl)Br)n1,62%
12,Cc1ccc(P(c2ccc(C)cc2)c2ccc(C)cc2)cc1,37.7%
13,O=C(O)c1ccccc1[Se][Se]c1ccccc1C(=O)O,21.1%
14,CC1CC(C)CC(C)C(O)/C(C#N)=C/C=C/CC(C2CCCC2C(=O)O)OC(=O)CC(O)C(C)C1 (configuration not stated),92.6% (active)
15,CCC[CH2][Pb]([Cl])([CH2]CCC)[CH2]CCC,88% (active)
16,CNC(Cc1ccccc1)c1ccc(OC)c(OC)c1 (configuration not stated),-2.25%
17,CC1C(=O)OCC1(C)O (configuration not stated),-15.2%
18,O=C(Nc1ccccc1)c1cc([N+](=O)[O-])ccc1O,95.7% (active)
19,N=P(c1ccccc1)(c1ccccc1)c1ccccc1 (tested in a mixture with another compound),62.2%

# Same assay, conditions: S. cerevisiae rad50 strain growth inhibition; at 100.0 µM; stronger effect = higher value
row,Structure (SMILES),growth inhibition
1,O=C(O)c1ccccc1.[Ag],99% (active)
2,CC(=O)[O-].O=C([CH-]C(=O)c1ccccc1)c1ccccc1.O=C([CH-]C(=O)c1ccccc1)c1ccccc1.[Sm+3],98% (active)
3,C=C[C@H]1CN2CC[C@H]1C[C@@H]2[C@@H](O)c1ccnc2ccccc12,-2%
4,O=c1c2ccccc2[se]n1-c1cccnc1,90% (active)
5,[Pt].c1ccc(P(CCP(c2ccccc2)c2ccccc2)CCP(c2ccccc2)c2ccccc2)cc1,93% (active)
6,CC12CCC(C1)C(C)(C)C2OC(=O)c1ccccc1N (configuration not stated),61%
7,OC1(c2ccccc2)CC2CCC(C1)N2CCCC(O)(c1ccccc1)c1ccccc1 (configuration not stated),62%
8,COC(=O)C(F)C(Br)C(=O)OC (configuration not stated),98% (active)
9,CCCCCCCCCC[Se]C#N,97% (active)
10,CNCC(O)c1ccc(O)c(O)c1.[Pt].c1ccc([PH+](c2ccccc2)c2ccccc2)cc1.c1ccc([PH+](c2ccccc2)c2ccccc2)cc1,96% (active)
11,Nc1nc(N)c(-c2ccc(Cl)c(Cl)c2)c(CP(Cl)(Cl)(Cl)Br)n1,59%
12,Cc1ccc(P(c2ccc(C)cc2)c2ccc(C)cc2)cc1,36%
13,CC1CC(C)CC(C)C(O)/C(C#N)=C/C=C/CC(C2CCCC2C(=O)O)OC(=O)CC(O)C(C)C1 (configuration not stated),97% (active)
